ADAM10 inh: inhibits human ADAM10. O14672. recombinant ADAM10, EDANS/DABCYL FRET peptide cleavage, 3 h. inhibition, % at 7 µM. 0.62% of 370,000 active;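 active means inhibition above a per-campaign cutoff equal to the mean of compounds falling between control-based bounds plus 3 SD, cut at about 20% in these data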;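 further: 0% = DMSO wells while the 100% control is not disclosed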
proKLK7 act: activates the human kallikrein-7 zymogen; purified proKLK7, EDANS-DABCYL substrate fluorescence; 100% is mature enzyme control, 0% vehicle; P49862; 0.9% of 370,000 active; activation, % at 7 µM;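 active means activation above the mean of all tested compounds plus 3 SD, computed per campaign excluding outliers beyond control limits, cut at about 13% in these data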
ADAM17 inh: inhibits human ADAM17; recombinant ADAM17, EDANS/DABCYL FRET peptide cleavage; inhibition, % at 6.95 µM; 0.83% of 370,000 active; AID 720648;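 active means inhibition above the mean of compounds lying between control limits plus 3 SD, set per campaign, cut at about 8.5% in these data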;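 further: 0% = DMSO-only wells as the low control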
PLCb3 inh: blocks human PLC-beta3 enzyme activity; Q01970; inhibition, % at 12.2 µM; 0.18% of 370,000 active; Purified PLC-beta3, fluorogenic substrate, fluorescence; in the data active means inhibition above about 11%;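 further: 0% = median of compound wells on plate and 100% = full blocker control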
Target sequence (Q01970 whole entry, looked up): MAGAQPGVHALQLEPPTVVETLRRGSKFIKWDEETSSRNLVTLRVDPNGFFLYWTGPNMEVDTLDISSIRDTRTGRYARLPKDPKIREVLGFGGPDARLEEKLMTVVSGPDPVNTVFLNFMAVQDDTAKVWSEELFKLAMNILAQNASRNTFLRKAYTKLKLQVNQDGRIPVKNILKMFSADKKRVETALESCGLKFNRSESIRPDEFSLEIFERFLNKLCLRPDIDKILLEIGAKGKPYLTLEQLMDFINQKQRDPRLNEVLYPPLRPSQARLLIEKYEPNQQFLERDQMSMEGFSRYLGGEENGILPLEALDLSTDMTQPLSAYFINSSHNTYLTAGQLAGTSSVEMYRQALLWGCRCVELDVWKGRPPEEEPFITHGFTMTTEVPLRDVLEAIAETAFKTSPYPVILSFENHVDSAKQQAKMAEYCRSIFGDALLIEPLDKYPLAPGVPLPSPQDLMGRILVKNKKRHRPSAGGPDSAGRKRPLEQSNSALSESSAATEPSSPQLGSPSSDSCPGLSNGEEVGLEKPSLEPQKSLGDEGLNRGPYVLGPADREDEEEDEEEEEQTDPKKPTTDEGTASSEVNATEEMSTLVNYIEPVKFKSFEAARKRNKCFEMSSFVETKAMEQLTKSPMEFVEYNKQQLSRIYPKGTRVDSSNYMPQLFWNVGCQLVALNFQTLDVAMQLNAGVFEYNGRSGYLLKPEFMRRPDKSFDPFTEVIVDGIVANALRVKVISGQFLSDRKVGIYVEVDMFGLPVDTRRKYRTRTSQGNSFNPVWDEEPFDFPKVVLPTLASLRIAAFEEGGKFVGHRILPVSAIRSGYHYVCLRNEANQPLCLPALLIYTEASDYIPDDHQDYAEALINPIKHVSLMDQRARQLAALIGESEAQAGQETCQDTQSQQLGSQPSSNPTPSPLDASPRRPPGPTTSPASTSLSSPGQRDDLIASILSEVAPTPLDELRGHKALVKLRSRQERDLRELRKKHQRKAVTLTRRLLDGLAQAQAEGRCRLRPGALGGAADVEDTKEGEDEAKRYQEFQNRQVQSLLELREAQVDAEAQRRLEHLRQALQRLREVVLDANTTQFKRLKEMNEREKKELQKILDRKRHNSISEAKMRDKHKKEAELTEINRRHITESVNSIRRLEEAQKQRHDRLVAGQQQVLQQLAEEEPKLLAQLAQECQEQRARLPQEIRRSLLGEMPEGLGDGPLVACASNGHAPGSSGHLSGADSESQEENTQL
PLC-gamma1 inh: inhibitors of human phospholipase C gamma1. purified PLC-gamma1, fluorogenic substrate, fluorescence. P19174. 0.84% of 370,000 active. inhibition, % at 12.2 µM; in the data active means inhibition above about 9.5%
KLK7 act conf: proKLK7 activation, confirmation; shares compounds with proKLK7 act; purified proKLK7, EDANS-DABCYL substrate fluorescence; scaled: vehicle 0, mature enzyme 100; activation, % at 7 µM; 68% of 3,200 active;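 active means activation, as change over the incubation, above the mean of all tested compounds plus 3 SD, cut at about 13% in these data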
EDANS-DABCYL int: fluorescence interference counter-screen for KLK7 activators; activation, % at 7 µM; shares compounds with proKLK7 act; AID 686952; 80% of 3,200 active; EDANS-DABCYL substrate fluorescence interference, no enzyme, 4 h; solvent 0%, active enzyme control 100%;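 active means activation above the all-compound mean plus 3 SD, ignoring values outside control-based bounds, cut at about 4.8% in these data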;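 further: value is the 4 h activation minus the activation read at time zero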
The depositor's hits bear a star. The list is not random: actives were taken first. Their share in the collection is about 2.9%.

Results for Nc1nc2ccc(Cl)cc2cc1C(=O)NCc1ccccc1Br ?
ADAM10 inh: -68; proKLK7 act: -4; ADAM17 inh: -18; PLCb3 inh: -167; PLC-gamma1 inh: -130

How did COc1ccc(S(=O)(=O)N(C)C[C@H]2Oc3ccc(NS(=O)(=O)c4ccccc4)cc3C(=O)N([C@H](C)CO)C[C@@H]2C)cc1 do in these assays?
ADAM10 inh: -8; proKLK7 act: 0; ADAM17 inh: -2; PLCb3 inh: 0; PLC-gamma1 inh: 0

How did CC1CCC(C(C)C)C(OCC(O)CN2CCCC(C)C2)C1 (stereo not drawn) do in these assays?
ADAM10 inh: -4; proKLK7 act: 0; ADAM17 inh: -5; PLCb3 inh: -2; PLC-gamma1 inh: 3

Results for CCOCCCn1c(=NC(=O)c2cccs2)c(C#N)cc2c(=O)n3ccccc3nc21 ?
ADAM10 inh: inactive; proKLK7 act: 53*; ADAM17 inh: inactive; PLCb3 inh: inactive; PLC-gamma1 inh: inactive; KLK7 act conf: -432; EDANS-DABCYL int: -326

How did c1ccc2c(c1)CCN(C1=Nc3cccc4cccc1c34)C2 do in these assays?
ADAM10 inh: -83; proKLK7 act: 14*; ADAM17 inh: -31; PLCb3 inh: -357; PLC-gamma1 inh: -285; KLK7 act conf: 7; EDANS-DABCYL int: 8.2*

What do the screens show for `COC(=O)CSc1nc(C)cc(C)c1C#N`?
ADAM10 inh: -46; proKLK7 act: 58*; ADAM17 inh: -18; PLCb3 inh: -85; PLC-gamma1 inh: -87; KLK7 act conf: 125*; EDANS-DABCYL int: 121*

Results for COc1ccc(-n2c(=S)[nH]c3cc(C(=O)NCc4ccccc4OC)ccc3c2=O)c(OC)c1 ?
ADAM10 inh: 14; proKLK7 act: 0; ADAM17 inh: 6; PLCb3 inh: -3; PLC-gamma1 inh: 4

How did CC(NC(=O)c1cc2c(=O)n3ccccc3nc2n(CC2CCCO2)c1=N)c1ccccc1 (stereo not drawn) do in these assays?
ADAM10 inh: inactive; proKLK7 act: 12; ADAM17 inh: inactive; PLCb3 inh: inactive; PLC-gamma1 inh: -428

Results for O[C@H](COc1ccc(C(F)(F)F)cc1)CN1CCC(C(O)(c2ccccc2)c2ccccc2)CC1 ?
ADAM10 inh: 16; proKLK7 act: 0; ADAM17 inh: 8; PLCb3 inh: -1; PLC-gamma1 inh: 0

What do the screens show for `OC[C@@H]1CN(Cc2cccc(C(F)(F)F)c2)C[C@H](n2cnc3c(NCc4ccncc4)ncnc32)O1`?
ADAM10 inh: -5; proKLK7 act: 0; ADAM17 inh: -3; PLCb3 inh: 1; PLC-gamma1 inh: -2

Results for C#CCOc1c(Cl)cc(C2C3=C(CCCC3=O)N(CC(=O)O)C3=C2C(=O)CCC3)cc1OC ?
ADAM10 inh: inactive; proKLK7 act: 16*; ADAM17 inh: inactive; PLCb3 inh: inactive; PLC-gamma1 inh: inactive; KLK7 act conf: 72*; EDANS-DABCYL int: 80*

How did CCCC(=O)Nc1ccc(-c2cn3cccnc3n2)cc1 do in these assays?
ADAM10 inh: inactive; proKLK7 act: 58*; ADAM17 inh: inactive; PLCb3 inh: inactive; PLC-gamma1 inh: inactive; KLK7 act conf: 67*; EDANS-DABCYL int: 63*

What do the screens show for `O=C(OC1CCOC1=O)c1cc(-c2cccs2)nc2ccccc12` (stereo not drawn)?
ADAM10 inh: inactive; proKLK7 act: 275*; ADAM17 inh: inactive; PLCb3 inh: inactive; PLC-gamma1 inh: inactive; KLK7 act conf: 139*; EDANS-DABCYL int: 189*

Results for COC(=O)C1=CN(c2ccc(OC)cc2OC)C(N)=C(C#N)C1c1ccccc1F (stereo not drawn) ?
ADAM10 inh: -109; proKLK7 act: 114*; ADAM17 inh: -29; PLCb3 inh: -21; PLC-gamma1 inh: -18; KLK7 act conf: 19*; EDANS-DABCYL int: 41*

What do the screens show for `CCCCOCCCNC(=O)C[C@H]1C[C@@]2(C(=O)OC)C(=C[C@H](C(C)C)O[C@@H]2C2CC2)N(Cc2ccc3c(c2)OCO3)C1=O`?
ADAM10 inh: 10; proKLK7 act: 0; ADAM17 inh: 3; PLCb3 inh: 1; PLC-gamma1 inh: 1

Results for CC(C)(C)OC(=O)NCC(=O)NNC(=O)C(C(=O)OCc1ccccc1)c1ccccc1 (stereo not drawn) ?
ADAM10 inh: 7; proKLK7 act: 0; ADAM17 inh: 2; PLCb3 inh: 6; PLC-gamma1 inh: 8

Results for CCCCNC(=O)OCCCN1CCC2(CCC(c3ccccc3)CC2)C1=O (stereo not drawn) ?
ADAM10 inh: -5; proKLK7 act: 0; ADAM17 inh: 1; PLCb3 inh: 0; PLC-gamma1 inh: -2

What do the screens show for `CCc1cc(C(=O)NNC(=S)NCc2ccccc2)cs1`?
ADAM10 inh: 1; proKLK7 act: 0; ADAM17 inh: -4; PLCb3 inh: 8; PLC-gamma1 inh: 1

Results for CC(=O)C1C(c2ccc(C)cc2)c2c(n[nH]c2C)CC1(C)O (stereo not drawn) ?
ADAM10 inh: 5; proKLK7 act: 0; ADAM17 inh: -14; PLCb3 inh: 4; PLC-gamma1 inh: 4

What do the screens show for `COC(=O)C1=C(C)N(C)C(=NCC2CC2)NC1CCc1ccccc1` (stereo not drawn)?
ADAM10 inh: -1; proKLK7 act: 0; ADAM17 inh: 2; PLCb3 inh: 4; PLC-gamma1 inh: 3

Results for CC[C@]12c3[nH]c4cc(-c5ccco5)ccc4c3CCN1C(=O)[C@@H](CC(=O)NCCN1CCOCC1)C[C@@H]2C(=O)N1CCN(C(=O)c2ccco2)CC1 ?
ADAM10 inh: -182; proKLK7 act: 88*; ADAM17 inh: -48; PLCb3 inh: -175; PLC-gamma1 inh: -132; KLK7 act conf: 64*; EDANS-DABCYL int: 86*

How did CCC(=O)Nc1c(OC(=O)CC)ccc2c(C)cc(=O)oc12 do in these assays?
ADAM10 inh: inactive; proKLK7 act: 273*; ADAM17 inh: inactive; PLCb3 inh: inactive; PLC-gamma1 inh: inactive; KLK7 act conf: 256*; EDANS-DABCYL int: 254*

Results for COc1ccc(NC(=O)COc2ccc(/C=C/c3cc[n+](C)cc3)cc2OC)cc1 ?
ADAM10 inh: -56; proKLK7 act: 31*; ADAM17 inh: -20; PLCb3 inh: inactive; PLC-gamma1 inh: inactive; KLK7 act conf: 64*; EDANS-DABCYL int: 68*

Results for CCN1CCN(c2cc3c(nn2)Oc2ccccc2N3C)CC1 ?
ADAM10 inh: inactive; proKLK7 act: 61*; ADAM17 inh: -390; PLCb3 inh: inactive; PLC-gamma1 inh: inactive; KLK7 act conf: 70*; EDANS-DABCYL int: 67*

What do the screens show for `C=C(C)COc1ccc2c(C)c(CC(=O)N3C[C@H]4C[C@@H](C3)c3cccc(=O)n3C4)c(=O)oc2c1`?
ADAM10 inh: inactive; proKLK7 act: 4; ADAM17 inh: -229; PLCb3 inh: -98; PLC-gamma1 inh: -72

How did Cc1ccc(N2C(=O)C3C4C=CC(C4)C3C2=O)cc1C (stereo not drawn) do in these assays?
ADAM10 inh: -1; proKLK7 act: 0; ADAM17 inh: 0; PLCb3 inh: 2; PLC-gamma1 inh: 0

Results for CC1(Cc2ccc(F)cc2)C(=O)Nc2c(Cl)ccc(Cl)c21 (stereo not drawn) ?
ADAM10 inh: 4; proKLK7 act: 0; ADAM17 inh: 0; PLCb3 inh: 0; PLC-gamma1 inh: 2

Bioassay records as filed in PubChem.
